PubChem BioAssay AID588342 (National Center for Advancing Translational Sciences (NCATS), 2011)
Screen size: about 360,000 compounds; about 25,000 (6.9%) were called active. Where a call stands in place of a potency, no number is given. Inconclusive results (about 9%) are left out. This is one part of a sample in which actives are shown more often than they occur. Calls come from the whole dose curve; as a rule, active = well fitted inhibition curve with a large enough effect; inconclusive = small, poorly fitted or top-dose-only effect; inactive = flat fitted curve, though single readings scatter.

Each molecule was assayed against Luciferin 4-monooxygenase (Photinus pyralis) (UniProt P08659) (assay: qHTS profiling assay for firefly luciferase inhibitor/activator using purifed enzyme and Km concentrations of substrates (counterscreen for miR-21 project)). Settings: purified FLuc, luminescence inhibition; series mostly up to 57.5 µM.
How it was run: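 Biochemical qHTS of compounds, final roughly 60 µM downward over six points, against 10 nM purified firefly luciferase using Km concentrations of substrates (10 uM D-luciferin, 10 uM ATP) in Tris acetate pH 7.5 buffer; luminescence output.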
Note: nearly all actives have a fitted effect of over 55% in size.
Potency is the fitted concentration of half-maximal effect.

Sequence of Luciferin 4-monooxygenase (Photinus pyralis) (P08659 whole entry, looked up): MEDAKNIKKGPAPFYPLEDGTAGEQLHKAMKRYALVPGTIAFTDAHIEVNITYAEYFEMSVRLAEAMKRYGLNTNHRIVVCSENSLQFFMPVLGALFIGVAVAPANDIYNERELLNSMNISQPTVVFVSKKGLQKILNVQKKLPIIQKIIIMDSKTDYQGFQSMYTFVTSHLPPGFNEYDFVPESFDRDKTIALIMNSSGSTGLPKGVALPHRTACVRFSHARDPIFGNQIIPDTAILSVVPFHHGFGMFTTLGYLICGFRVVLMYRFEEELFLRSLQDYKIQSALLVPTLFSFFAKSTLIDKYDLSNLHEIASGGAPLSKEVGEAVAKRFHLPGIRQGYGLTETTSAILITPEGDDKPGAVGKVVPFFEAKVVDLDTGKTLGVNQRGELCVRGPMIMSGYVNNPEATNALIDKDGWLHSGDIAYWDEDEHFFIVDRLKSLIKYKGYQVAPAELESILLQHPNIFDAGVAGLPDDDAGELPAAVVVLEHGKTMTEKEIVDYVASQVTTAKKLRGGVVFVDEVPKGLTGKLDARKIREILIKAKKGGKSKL

Structure (SMILES) | Potency
CCOc1ccc(-c2nnc(-c3ccco3)o2)cc1 | 0.953 µM (active)
COc1cc(OC)cc(C(=O)NCC(=O)OCc2csc(-c3ccccc3)n2)c1 | inactive
Cc1c(Cl)cccc1NC(=O)N1CCN(C(=O)c2nsc3ccccc23)CC1 | inactive
Cc1ccc(Nc2nc3ccccc3nc2-n2nc(C)cc2C)c(Cl)c1 | inactive
COc1ccccc1N1CCN(C(=O)c2c(-c3c(Cl)cccc3Cl)noc2C)CC1 | inactive
O=C(NCCc1ccco1)c1nn(Cc2ccccc2)c(=O)c2ccccc12 | inactive
Cc1ccc(C(=O)Nc2nc(N)n(-c3ccccc3)n2)cc1 | 23.9 µM (active)
O=C(Cc1c(F)cccc1Cl)Nc1ncc([N+](=O)[O-])s1 | 21.3 µM (active)
Cc1ccc2nc(COc3ccc(NC(=O)COc4ccccc4F)cc3)cc(=O)n2c1 | inactive
COc1cc2c(cc1OC)CN(CC(=O)Nc1ccc(F)cc1)CC2 | inactive
CCS(=O)(=O)n1nc(-c2ccccc2)nc1SCc1ccccc1 | 10.7 µM (active)
O=C(Cc1nc2ccccc2[nH]c1=O)c1ccc(Cl)cc1 | 0.757 µM (active)
CN(C(=O)COc1nnc(-c2cccs2)c(-c2cccs2)n1)c1ccccc1 | inactive
CCN(CCCNC(=O)c1cc(Nc2ccc(OC)cc2)nc2ccccc12)c1cccc(C)c1 | inactive
Cc1cc(OCc2cc(C(=O)NCc3cc(C(C)C)no3)no2)cc(C)c1Cl | 4.78 µM (active)
COc1ccc(C)cc1NC(=O)Nc1ccccc1SC | inactive
O=C(NCCOc1ccccc1Cl)C(=O)Nc1ccccc1 | inactive
CC(=O)N1CCN(CC(=O)Nc2ccc(C)c(F)c2)CC1 | inactive
Cc1ccc(NC(=O)NC(C)c2c(-n3cccc3)sc(C)c2C)c(C)c1 (stereo not given) | inactive
CCc1ccc(NC(=O)Cn2ncn3c(cc4ccccc43)c2=O)cc1 | inactive
OCC[C@H]1C[C@@H](O)[C@H](O)[C@@]2(OCCc3ccccc32)O1 | inactive
Cc1ccc(NC(=S)Nc2ncccc2C)c(C)c1 | 6.75 µM (active)

Structure (SMILES) | Potency
Cc1nn(-c2ccccc2)c(C)c1/C=N/NC(=O)CSc1nc2ccccc2c(=O)n1-c1ccccc1 | inactive
O=C(CSc1nnc(COc2ccc(Cl)cc2)n1Cc1ccco1)N1CCNC1=O | inactive
CCN(CCCNC(=O)c1c(C)oc2ncn(CC(C)C)c(=O)c12)Cc1ccccc1 | inactive
CSCC[C@H](NC(=O)OC(C)(C)C)C(=O)N/N=C/c1cc2ccc(C)cc2nc1Cl | inactive
COc1cc(C(=O)NCC(c2ccco2)N2CCCC2)ccc1OCc1ccccc1 (stereo not given) | inactive
CCOC(=O)N1CCC(NC(=O)c2cnn3ccccc23)CC1 | inactive
CC(=O)Nc1ccc(S(=O)(=O)Nc2ccc(N3CCOCC3)c(F)c2)cc1 | inactive
COc1ccc(C(=O)Nc2onc3c2CCCC3)cc1 | 0.601 µM (active)
Cc1cccc(NC(=O)Cn2nc(-c3ccc(Cl)cc3)c3ccccc3c2=O)c1 | inactive
O=C(Nc1ccn(Cc2ccccc2)n1)c1n[nH]c([N+](=O)[O-])c1Cl | 0.849 µM (active)
COc1ccc(CNC(=O)C2CCN(C(=O)c3ccccc3)CC2)cc1 | inactive
COc1cc([N+](=O)[O-])ccc1NC(=O)COC(=O)CCOc1ccc(C)cc1 | inactive
Cc1ccc(OC(=O)CSc2nnc(-c3cccs3)o2)cc1 | inactive
Oc1ccc(-c2cccc(-c3ccc(O)cc3)c2)cc1 | 16.9 µM (active)
CC(=O)Nc1ccc(S(=O)(=O)N2CCN(c3ccc([N+](=O)[O-])c(NCCN4CCOCC4)c3)CC2)cc1 | inactive
C=CCN(CC=C)C(=O)CN1C(=O)c2ccccc2C1=O | inactive
CCN(CC)c1ccc(C(=O)Nn2c(C)nc3ccccc3c2=O)cc1 | inactive
CCOc1cccc(CNC(=O)c2ccc(N3CCCC3)c(NC(=O)Nc3ccccc3CC)c2)c1 | inactive
COCCNC(=O)C1CCN(S(=O)(=O)c2ccc3c(c2)OCCO3)CC1 | inactive
CCOC(=O)c1c(N)n(-c2cccc(C)c2C)c2nc3ccccc3nc12 | inactive
CCOc1cccc(/C=N/N2C(=O)CSC2=S)c1O | 21.3 µM (active)
COc1cccc(-c2nn(-c3ccccc3)cc2/C=C(\C#N)C(=O)NCCCn2ccnc2)c1 | inactive

Structure (SMILES) | Potency
C/C(=N\NS(=O)(=O)c1cccc([N+](=O)[O-])c1)c1cc2ccccc2o1 | inactive
O=C(C1CCC1)N1CCN(S(=O)(=O)c2ccc([N+](=O)[O-])cc2)CC1 | inactive
CCN(CCCNC(=O)c1cc2c(=O)n(CC)c3ccccc3c2s1)Cc1ccccc1 | inactive
Cc1ccc(S(=O)(=O)N2CCOCC2)cc1NC(=O)COC(=O)c1cnccn1 | inactive
Cn1ccnc1SCC(=O)Nc1ccc2c(c1)OCCO2 | 23.9 µM (active)
CCN(CC)C(CNC(=O)CSc1nnnn1-c1cccc(F)c1)c1ccco1 (stereo not given) | inactive
Cc1ccc(NC(=O)CN2C(=O)C(c3ccc(F)cc3)=NC23CCCCCC3)c(C)c1 | inactive
COc1ccccc1OCC(=O)Nc1nnc2n1CCS2 | inactive
CCOC(=O)c1ccc(NC(=O)Cn2c(=O)n(-c3ccc(C)cc3)c(=O)c3c2cnn3C)cc1 | inactive
O=C(c1ccc(Cl)c([N+](=O)[O-])c1)N1CCN(c2ccccc2)CC1 | inactive
CN(Cc1cnccn1)C(=O)c1cc(COc2cccc(C(F)(F)F)c2)on1 | inactive
Cc1ccc(NC(=O)COC(=O)CN2CCCCCC2=O)c(C)c1 | inactive
Cc1ccc(NC(=O)CCCNC(=O)c2ccc(Cl)cc2)cc1S(=O)(=O)N1CCOCC1 | inactive
COc1ccc(/C=C2\SC(=S)N(CC(=O)NNC(=O)c3ccncc3)C2=O)cc1 | 5.36 µM (active)
CCOC(=O)c1c(NC(=O)c2ccc(S(=O)(=O)N3CCCC(C)C3)cc2)sc2c1CCN(C(C)C)C2 (stereo not given) | inactive
CCOc1cc(/C=C2/C(=N)N3OC(C)=CC3=NC2=O)ccc1OC | inactive
CN1CCN(S(=O)(=O)c2cccc(C(=O)Nc3sccc3C#N)c2)CC1 | inactive
C=CCNC(=S)NNC(=O)COc1c(Cl)cc(Cl)cc1Cl | inactive
CN1CCNC(=O)C1CC(=O)N1CC=C(c2ccc(F)cc2)CC1 (stereo not given) | inactive
COc1ccccc1-n1c(-c2ccc(C)cc2)cn2c3c(=O)n(C)c(=O)n(C)c3nc12 | inactive
O=C(O)Cc1ccc(NCc2ccccc2Cl)cc1 | 7.57 µM (active)
